Measured values taken from PubChem BioAssay (NCI).
The panel holds about 79,000 compounds, 15% with a hit somewhere; the sample as a whole holds those more often. Active and inactive are the calls of the source. Rule as the data show it: active = growth inhibition above about 70%; inactive = the rest.

Tests used:
[1] = NCI Yeast Anticancer Drug Screen. Data for the rad52 strain (AID 147);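 also: 0% = growth of vehicle-treated control cultures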; details: S. cerevisiae rad52 mutant growth inhibition, hits give high values
In short: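 The repair-mutant yeast strain was incubated with compounds, then growth was read and inhibition derived relative to vehicle.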

[2] = NCI Yeast Anticancer Drug Screen. Data for the wt1 strain (AID 149);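 also: 0% = growth of vehicle-treated wt1 cultures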; details: S. cerevisiae wt1 strain (SPY 50644) growth inhibition, hits give high values
In short: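 Using yeast strain wt1, compound-induced growth inhibition was determined against vehicle-treated cultures.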

[3] = NCI Yeast Anticancer Drug Screen. Data for the rad50EPP+ strain (AID 151);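 also: 0% = growth of vehicle-treated control cultures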; details: S. cerevisiae rad50 mutant strain, hits give high values
In short: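 Vehicle-normalised growth inhibition; rad50EPP+ yeast strain, altered in DNA damage repair, compound-treated.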

[4] = NCI Yeast Anticancer Drug Screen. Data for the mgt1 strain (AID 153); details: S. cerevisiae mgt1 mutant growth inhibition, hits give high values
In short: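 Vehicle-normalized growth inhibition is determined in mgt1 yeast, a strain selected for a defined alteration in DNA repair or cell cycle control.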

[5] = NCI Yeast Anticancer Drug Screen. Data for the rad50 strain (AID 155);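 also: 0% = growth of vehicle-only cultures of the same strain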; details: S. cerevisiae rad50 strain growth inhibition, hits give high values
In short: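 Relative growth inhibition (compound vs vehicle) was measured in yeast with a defined repair-gene alteration.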

[6] = NCI Yeast Anticancer Drug Screen. Data for the mec2-1 strain (AID 157); details: S. cerevisiae mec2-1 strain, hits give high values
In short: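 Mutant yeast (mec2-1) grown with compound; growth inhibition relative to vehicle control reported.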

[7] = NCI Yeast Anticancer Drug Screen. Data for the rad14 strain (AID 159);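 also: 0% = growth of vehicle-treated control cultures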; details: S. cerevisiae rad14 strain growth inhibition, hits give high values
In short: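 Screen for anticancer potential: a yeast strain altered in DNA damage repair is grown with compound, and reduced growth is quantified against vehicle controls.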

[8] = NCI Yeast Anticancer Drug Screen. Data for the sgs1 mgt1 strain (AID 161);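 also: 0% = growth of cultures given vehicle only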; details: S. cerevisiae sgs1 mgt1 strain, hits give high values
In short: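 Percent growth inhibition was derived by comparing compound-exposed mutant yeast with vehicle-exposed cultures. The strain carries alterations in DNA damage repair.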

[9] = NCI Yeast Anticancer Drug Screen. Data for the CLN2oe strain (AID 163);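 also: 0% = growth of vehicle-only control cultures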; details: S. cerevisiae CLN2oe strain, hits give high values
In short: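 Compounds are applied to yeast harbouring a defined cell-cycle control change; reduced growth compared with vehicle-treated controls gives the value.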

[10] = NCI Yeast Anticancer Drug Screen. Data for the cln2 rad14 strain (AID 165);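 also: 0% = growth equal to vehicle treated cultures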; details: S. cerevisiae cln2 rad14 strain, hits give high values
In short: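 Readout is yeast growth inhibition versus vehicle-treated controls, using a strain with cln2 and rad14 alterations exposed to compound.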

[11] = NCI Yeast Anticancer Drug Screen. Data for the bub3 strain (AID 167); details: S. cerevisiae bub3 mutant strain, hits give high values
In short: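 Screening used yeast with an engineered genetic alteration affecting cell cycle control. Compound-exposed cultures were compared with vehicle cultures, and reduced growth was taken as inhibition.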

[12] = NCI Yeast Anticancer Drug Screen. Data for the wt2 strain (AID 169);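 also: 0% = growth of vehicle-treated yeast cultures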; details: S. cerevisiae wt2 strain growth inhibition, hits give high values
In short: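 Against vehicle-treated controls, the growth of yeast exposed to each compound was compared, and the inhibition was recorded.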

[13] = NCI Yeast Anticancer Drug Screen. Data for the mlh1 strain (AID 171);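 also: 0% = growth of vehicle-treated control cultures of the same strain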; details: S. cerevisiae mlh1 strain growth inhibition, hits give high values
In short: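 Measured: yeast growth. Reference: vehicle-treated controls. Organism: strain with a defined alteration affecting DNA damage repair or cell cycle control, treated with compound.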

[14] = NCI Yeast Anticancer Drug Screen. Data for the sgs1 strain (AID 173);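 also: 0% = growth of vehicle-only control cultures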; details: S. cerevisiae sgs1 mutant, hits give high values
In short: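 Each compound was added to cultures of the altered yeast strain. Growth was recorded, and inhibition was derived by comparison with vehicle controls.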

[15] = NCI Yeast Anticancer Drug Screen. Data for the mlh1 rad18 strain (AID 175); details: S. cerevisiae mlh1 rad18 strain growth inhibition, hits give high values
In short: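 Genetically defined yeast (DNA repair-deficient) exposed to compounds; growth inhibition determined relative to vehicle.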

[16] = NCI Yeast Anticancer Drug Screen. Data for the rad18 strain (AID 177); details: S. cerevisiae rad18 mutant growth inhibition, hits give high values
In short: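 Vehicle-treated cultures served as the baseline for scoring compound-induced growth inhibition in DNA-repair-mutant yeast.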

[17] = at 5.0 µM (retest, dose inferred, filed as 0.5)
[18] = at 50.0 µM (retest, dose inferred, filed as 5.0)

Measured: growth inhibition

CCOc1ccc2c(c1)c(CC(=O)O)cn2C
inactive: [1]; at 1.2 µM 0% | [1]; at 3.7 µM 7% | [1]; at 11.0 µM 20% | [1]; at 33.0 µM 60% | [2]; at 1.2 µM -4% | [2]; at 3.7 µM -3% | [2]; at 11.0 µM 3% | [2]; at 33.0 µM 28% | [2]; at 100.0 µM 54% | [3]; at 1.2 µM 6% | [3]; at 3.7 µM 27% | [4]; at 1.2 µM -3% | [4]; at 3.7 µM -6% | [4]; at 11.0 µM 1% | [4]; at 33.0 µM 18% | [4]; at 100.0 µM 51% | [5]; at 1.2 µM -6% | [5]; at 3.7 µM 7% | [5]; [17] -74% | [5]; at 11.0 µM 48% | [5]; at 50.0 µM 32.8% | [6]; at 1.2 µM 1% | [6]; at 3.7 µM -2% | [6]; [17] -40% | [6]; at 11.0 µM -7% | [6]; at 33.0 µM 27% | [6]; [18] 3% | [6]; at 50.0 µM 38.6% | [6]; at 100.0 µM 48% | [7]; at 1.2 µM 4% | [7]; at 3.7 µM 7% | [7]; at 11.0 µM 20% | [7]; at 33.0 µM 57% | [8]; [17] -38% | [8]; [18] 63% | [8]; at 50.0 µM 23.4% | [9]; at 1.2 µM -3% | [9]; at 3.7 µM -1% | [9]; at 11.0 µM 6% | [9]; at 33.0 µM 24% | [9]; at 100.0 µM 40% | [10]; [17] -47% | [10]; [18] -21% | [10]; at 50.0 µM 18.8% | [11]; at 1.2 µM -10% | [11]; at 3.7 µM 0% | [11]; [17] -49% | [11]; at 11.0 µM 12% | [11]; at 33.0 µM 50% | [12]; at 1.2 µM -3% | [12]; at 3.7 µM -3% | [12]; at 11.0 µM -3% | [12]; at 33.0 µM 16% | [12]; at 100.0 µM 61% | [13]; at 1.2 µM 5% | [13]; at 3.7 µM -4% | [13]; at 11.0 µM 13% | [13]; at 33.0 µM 42% | [14]; at 1.2 µM -1% | [14]; at 3.7 µM -3% | [14]; at 11.0 µM 21% | [14]; at 33.0 µM 63% | [15]; [17] -81% | [16]; at 1.2 µM 3% | [16]; at 3.7 µM 5% | [16]; at 11.0 µM 26% | [16]; at 33.0 µM 57%
active: [1]; at 100.0 µM 85% | [3]; at 11.0 µM 71% | [3]; at 33.0 µM 94% | [3]; at 100.0 µM 97% | [5]; at 33.0 µM 92% | [5]; [18] 94% | [5]; at 100.0 µM 98% | [7]; at 100.0 µM 75% | [11]; [18] 81% | [11]; at 50.0 µM 79.8% | [11]; at 100.0 µM 87% | [13]; at 100.0 µM 75% | [14]; at 100.0 µM 89% | [15]; [18] 92% | [15]; at 50.0 µM 88.2% | [16]; at 100.0 µM 87%
